Data on 25 compounds can be found in PubChem BioAssay AID651724 (National Center for Advancing Translational Sciences (NCATS), 2012).

Hit rate of the full screen: of about 340,000 compounds, about 1,700 (0.5%) were called active. About 2% were inconclusive and are not listed. No stated cut-off is given here; in the data, active means activity change below about -65%; inconclusive means mostly about -30% to -63%; inactive means weaker than that. The full list was thinned out, with actives kept by preference.
On the % scale 0 is the no-effect control and ±100 the full control effect.

This experiment deals with CtBP / adenovirus E1A interaction (AlphaScreen). In words: qHTS Assay for Inhibitors of the CtBP/E1A Interaction. Particulars: AlphaScreen GST-E1A/His-CtBP binding, 1536-well; active compounds read low. The procedure, abridged:
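Steps: dispense buffer (Tris pH 8.0, NaCl 300 mM, TCEP 1 mM, BSA, Tween 20); add 5X protein mix (GST-E1A, His-CtBP, 125 nM each); pin 23 nL compound; 2 h at 37 °C, dark; add 5X beads (50 ug/mL); 1 h; read.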
With `N#CCCN(C(=S)Nc1ccc(Cl)c(Cl)c1)C1CCCCC1`, the activity change was 0% (inactive).

As for `Cc1ccc2cccc([N+](=O)[O-])c2n1`, the activity change is -11.4% (inactive).

With `C/C(=N\Nc1ccc(Cl)nn1)c1ccccc1O`, the activity change was -87.6% (active).

In the case of `CC(C)Nc1ncnc2c1ncn2[C@H]1CN(Cc2ccncc2)C[C@@H](CO)O1`, the activity change was 4.17% (inactive).

As to `Cc1cccc(-n2cnc(C(=O)NNC(=S)Nc3ccccc3)c2)n1`, the activity change was -91.7% (active).

Regarding `Cc1ccc(S(=O)(=O)CC(=O)Nc2c(C)n(C)n(-c3ccccc3)c2=O)cc1`, the activity change is -13.1% (inactive).

Consider `CC1(C)OC(=O)C2=C(C[C@@H](C3CC3)O[C@H]2CCc2cccc(Cl)c2)O1`, for which the activity change was 11.1% (inactive).

`O=c1[nH][nH]c2c1[C@H](c1ccc(Cl)cc1)O[C@H](CCc1ccccc1)C2`: the activity change was 1.98% (inactive).

Consider `Cc1nc2c(OCc3ccc(Cl)cc3)cccn2c1N(C)Cc1cccs1`, for which the activity change was -7.51% (inactive).

Consider `CCOC(=O)N1CCN(C(=O)C(C)NC(=O)c2ccco2)CC1` (stereo not given), for which the activity change is -2.35% (inactive).

On to `CCC(CC)C(C(=O)NC1CCCC1)N1CCN(c2cc(C)nc3ccccc23)CC1` (stereo not given), for which the activity change was 3.39% (inactive).

Take `CCc1ccc(/C=N/NC(=O)c2nnn(-c3nonc3N)c2CN2CCc3ccccc32)cc1`: the activity change was -23.8% (inactive).

`CN(C(=O)CN1CCN(c2cc(-c3ccc(OCc4ccccc4)cc3)ncn2)CC1)c1ccccc1`: the activity change is 0.325% (inactive).

Consider `COc1cccc(CNc2nc(NCc3ccccc3OC)nc3ccsc23)c1`, for which the activity change is -7.75% (inactive).

With `O=C(CN1C(=O)C2C3C=CC(C3)C2C1=O)Nc1nc(-c2ccccn2)cs1` (stereo not given), the activity change is -80.4% (active).

As for `C=CCOCCN(C)C1=NS(=O)(=O)c2ccccc21`, the activity change was 0.314% (inactive).

For `COc1ccc(-c2cnc3c(c2)C(=O)N([C@H](C)CO)C[C@@H](C)[C@H](CN(C)Cc2ccccc2)O3)cc1`, the activity change is -12.8% (inactive).

With `Cc1ccccc1C#CC1=CC(=O)CC(C)(C)C1`, the activity change is 5.53% (inactive).

Consider `COc1ccc(CC(=O)N/N=C(\C)c2ccccn2)cc1`, for which the activity change is -73.3% (active).

In the case of `Oc1c(CN2CCN(c3ccc(F)cc3)CC2)cc(Cl)c2cccnc12`, the activity change was -85.8% (active).

Turning to `O=C(Nc1ccc(Cl)c(C(F)(F)F)c1)C1Cc2c(-c3ccccc3Oc3ccccc3)ccnc2O1` (stereo not given), the activity change is -3.42% (inactive).

On to `Cc1cc(Nc2ccc(N3CCOCC3)cc2)c2cccc(C)c2n1`, for which the activity change was -16.1% (inactive).

Turning to `O=S1(=O)CCN(Cc2ccccc2)CC1`, the activity change was 7.73% (inactive).

Turning to `O=C(CSc1nc2ccccc2o1)N1CCN(c2ccccc2)CC1`, the activity change is -3.28% (inactive).

With `Cc1cc(Nc2ccc(C(=O)N3CCCCC3)cc2)c2cccc(C)c2n1`, the activity change is 1.83% (inactive).
